Here are results for 40 sequences from the OligoGym collection.
Also: reference of the scale not given here.

One assay deals with TAAR8. Put plainly: pooled miR-30 sensor sort-seq; sequence = guide strand. The settings on record: shRNA.
Sequence TTATAGCTTGTTGTTTAGCTAT came in with a sensor-assay potency score (higher = more potent) of -0.98.
On to TATAAGAAAAATCTTACTGTAA, for which the sensor-assay potency score (higher = more potent) was -0.203.
As to TCAGTAACCACAATGTACCTGT, the sensor-assay potency score (higher = more potent) came to 0.327.
With TATAGCTTGTTGTTTAGCTATA, the sensor-assay potency score (higher = more potent) was -1.63.
TAATGGTTGATGAACTAGCCTT yielded a sensor-assay potency score (higher = more potent) of -0.64.
With TTAGCTATAAGAAAAATCTTAC, the sensor-assay potency score (higher = more potent) was -0.74.
For the sequence AAATCTATCAACACCCAGCCTT, the sensor-assay potency score (higher = more potent) was -0.587.

Another assay deals with TAC4. The description is as above. The settings on record: shRNA.
In the case of TCTCTGCCTTTTTTTCTCCTTG, the sensor-assay potency score (higher = more potent) is -0.948.
Consider TTCTGTGAACAGGCTTCTCTTG, for which the sensor-assay potency score (higher = more potent) is -0.693.
Same read-out and setting: then TGCTTTTTTTCTCCTTGGCTGG, with -1.36.
Same read-out and setting: the result for TTTTTTTCTCCTTGGCTGGATC reads -1.14; that for TATGCTTTTTTTCTCCTTGGCT, -0.257; that for TGAACAGGCTTCTCTTGCCCAG, -1.26.
In turn, TCTGTGAACAGGCTTCTCTTGC showed a sensor-assay potency score (higher = more potent) of -0.505.
As to TCATCCTCTCTGCCTTCTGTGA, the sensor-assay potency score (higher = more potent) was -1.57.
The sequence TCTGCCTTCTGTGAACAGGCTT showed a sensor-assay potency score (higher = more potent) of -0.554.
On the same count and under the same terms, the result for TTCCTCTCCACCATCACCTGCC reads 0.531; that for TGCAGCTGGAGCTGAATGCTGG, -1.1.
TGCTTCAGTGCTGAGTGTCTGT: the sensor-assay potency score (higher = more potent) is -0.405.

The target of another assay is TACR1. The description is as above. To be noted: shRNA.
In the case of TAGATCAGCACAGTCACACAGA, the sensor-assay potency score (higher = more potent) is -0.182.
Same read-out and setting: the result for TAGTTCGTCACTGTCCTCATTC reads -0.77; that for TAGGTGAAGTTCACCACTGTAT, -0.204; that for TTCGTCACTGTCCTCATTCTTT, -0.603.
The same measure, in the same setting: the result for TGGTCTTGGAGTCACTTCGTGA reads -1.54.
As for TCGATCATGCACACGACTCTGC, the sensor-assay potency score (higher = more potent) was 0.106.
TCGTTGTGGACAGCATAGGTGA gave a sensor-assay potency score (higher = more potent) of -1.11.
Sequence TTGAGTAGTAGCCCTGGGGGAA yielded a sensor-assay potency score (higher = more potent) of -0.65.
The same measure, in the same setting: then TTTCTCATAAATCTTGTTCGGA, with 0.392.
TGACTTTGTACACACTGCCCTG: the sensor-assay potency score (higher = more potent) was -1.2.
TAGAACAGGCCGTAGTACCATT returned a sensor-assay potency score (higher = more potent) of -1.05.
For the sequence TTCTCATAAATCTTGTTCGGAT, the sensor-assay potency score (higher = more potent) was -0.905.

A further assay concerns the target TAF3. The description is as above. To be noted: shRNA.
Sequence TTGATTTTAAACTTGTAGGGAT returned a sensor-assay potency score (higher = more potent) of 0.554.
On the same count and under the same terms, the result for TAACACAACATCTAGCGTGTCC reads 0.323.
For TTCTTGAGAAGACACAATGGGT, the sensor-assay potency score (higher = more potent) is -1.17.
Turning to TATCTTTATCTTTCTTGCCTTT, the sensor-assay potency score (higher = more potent) was -0.809.
In turn, TTTGGGAGTAGTACACTCCGGG had a sensor-assay potency score (higher = more potent) of 0.0818.
With TTGTCCTTCTTCTTGTTCGCAC, the sensor-assay potency score (higher = more potent) was determined as 0.171.
The same measure, in the same setting: the result for TTTCACTTTATCCTTCTCCTTA reads 0.0178; that for TTCAGCTTCAGGACTATCCAGT, -0.217; that for TAAACTTGTAGGGATCTGCCTC, 0.187.
